Measurements published in PubChem BioAssay (EPA / NIEHS).
The source made the active and inactive calls. The calls were made as follows: active = hit-call score of the fitted dose curve at least 0.9, where 1 is the maximum; inactive = score below 0.9.

Experiments:
Conditions in all cases: mRNA level, 48 h; actives raise or lower the signal
[1] = read-out: Bcl-2 (BAX) gene, BAX (gene 581); test: LTEA_HepaRG_BAX: Life Technologies and Expression Analysis (LTEA) Assay for Bcl-2 (BAX) gene using HepaRG (AID 2283470)
In short: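 Human HepaRG cells treated in duplicate for 48 h across eight concentrations (max 100 uM, 0.5% DMSO); BAX expression measured by qRT-PCR.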

[2] = read-out: adenosine kinase (ADK) gene, ADK (gene 132); test: LTEA_HepaRG_ADK: Life Technologies and Expression Analysis (LTEA) Assay for adenosine kinase (ADK) gene using HepaRG (AID 2283471)
In short: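 ADK expression quantified by qRT-PCR, normalised to three housekeeping genes, after 48 h exposure of HepaRG cells to eight concentrations (top 100 uM, half-log steps, duplicate, 0.5% DMSO). Up- or down-regulation fitted relative to vehicle.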

[3] = read-out: Alpha-fetoprotein (AFP) gene, AFP (gene 174); test: LTEA_HepaRG_AFP: Life Technologies and Expression Analysis (LTEA) Assay for Alpha-fetoprotein (AFP) gene using HepaRG (AID 2283472)
In short: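 Measures AFP mRNA change in HepaRG after 48 h chemical exposure (8 half-log concentrations, highest 100 uM, 0.5% DMSO). Fold change relative to DMSO, fitted in both directions.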

BCL2L11 (gene 10018) = test: LTEA_HepaRG_BCL2L11: Life Technologies and Expression Analysis (LTEA) Assay for Bcl-2 (BCL2L11) gene using HepaRG (AID 2283473)
In short: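 Differentiated human HepaRG cells in serum-free induction medium were exposed in duplicate for 48 h to eight concentrations (top 100 uM, half-log steps, 0.5% DMSO). BCL2L11 mRNA was quantified by TaqMan qRT-PCR, normalized to ACTB/GAPDH/POLR2A, bidirectional fit versus DMSO.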

[4] = read-out: Apolipoprotein A-V (APOA5) gene, APOA5 (gene 116519); test: LTEA_HepaRG_APOA5: Life Technologies and Expression Analysis (LTEA) Assay for Apolipoprotein A-V (APOA5) gene using HepaRG (AID 2283474)
In short: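 Differentiated human HepaRG cells were exposed in duplicate for 48 h to eight half-log concentrations from 100 uM in 0.5% DMSO. APOA5 mRNA was quantified by TaqMan qRT-PCR, normalized to ACTB, GAPDH and POLR2A, and fitted bidirectionally against DMSO.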

[5] = read-out: Bcl-2 (BID) gene, BID (gene 637); test: LTEA_HepaRG_BID: Life Technologies and Expression Analysis (LTEA) Assay for Bcl-2 (BID) gene using HepaRG (AID 2283476)
In short: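 Assay used HepaRG hepatic cells treated 48 h in serum-free medium with half-log dilutions from 100 uM. Endpoint: BID mRNA, qRT-PCR, normalized to ACTB/GAPDH/POLR2A.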

Caspase-3 (Homo sapiens) = Caspase-3 (Homo sapiens) (UniProt P42574); test: LTEA_HepaRG_CASP3: Life Technologies and Expression Analysis (LTEA) Assay for cysteine-aspartic acid protease (CASP3) using HepaRG (AID 2283477)
In short: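 Differentiated human HepaRG cells in serum-free induction medium were exposed 48 h to 8-point half-log concentrations from 100 uM (0.5% DMSO vehicle). CASP3 mRNA was measured by qRT-PCR, normalised to ACTB, GAPDH and POLR2A, with bidirectional fitting against DMSO.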

[6] = read-out: cysteine-aspartic acid protease (CASP8), CASP8 (gene 841); test: LTEA_HepaRG_CASP8: Life Technologies and Expression Analysis (LTEA) Assay for cysteine-aspartic acid protease (CASP8) using HepaRG (AID 2283480)
In short: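 qRT-PCR readout of CASP8 mRNA, normalized to three housekeeping genes, after 48 h chemical exposure of HepaRG cells; 8-point half-log series, top 100 uM, 0.5% DMSO vehicle. Bidirectional curve fitting against DMSO baseline.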

[7] = read-out: Pro-epidermal growth factor (Homo sapiens) (UniProt P01133); test: LTEA_HepaRG_EGF: Life Technologies and Expression Analysis (LTEA) Assay for Epidermal growth factor (EGF) using HepaRG (AID 2283489)
In short: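 Differentiated human HepaRG cells, plated 48 h then switched to serum-free induction medium, were exposed for 48 h to test chemicals (8-point half-log series, top 100 uM, 0.5% DMSO). EGF mRNA was quantified by qRT-PCR, normalized to ACTB, GAPDH, POLR2A.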

[8] = read-out: Early growth response protein 1 (EGR1) transcription factor, EGR1 (gene 1958); test: LTEA_HepaRG_EGR1: Life Technologies and Expression Analysis (LTEA) Assay for Early growth response protein 1 (EGR1) transcription factor using HepaRG (AID 2283490)
In short: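 HepaRG, 48 h exposure, 8-pt half-log series from 100 uM, 0.5% DMSO vehicle; EGR1 transcript by TaqMan qRT-PCR (Fluidigm array), housekeeping-normalized; bidirectional fit relative to DMSO baseline.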

[9] = read-out: Ezrin (EZR), EZR (gene 7430); test: LTEA_HepaRG_EZR: Life Technologies and Expression Analysis (LTEA) Assay for Ezrin (EZR) using HepaRG (AID 2283491)
In short: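 EZR transcript levels came from Fluidigm qRT-PCR and were normalized to three housekeeping genes after 48 h chemical exposure of HepaRG cells. Dosing used an 8-point half-log series with a 100 uM top concentration in 0.5% DMSO, tested in duplicate; both directions were fitted versus vehicle.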

[10] = read-out: Fatty Acid-Binding Protein 1 (FABP1), FABP1 (gene 2168); test: LTEA_HepaRG_FABP1: Life Technologies and Expression Analysis (LTEA) Assay for Fatty Acid-Binding Protein 1 (FABP1) using HepaRG (AID 2283494)
In short: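 qRT-PCR readout of FABP1 transcript (normalized to three housekeeping genes) after 48 h chemical exposure of HepaRG cells; eight concentrations, half-log steps, max 100 uM, 0.5% DMSO vehicle; gain or loss fitted relative to DMSO baseline.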

[11] = read-out: Cytochrome P450 (CYP24A1), CYP24A1 (gene 1591); test: LTEA_HepaRG_CYP24A1: Life Technologies and Expression Analysis (LTEA) Assay for Cytochrome P450 (CYP24A1) using HepaRG (AID 2283478)
In short: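 Differentiated HepaRG cells, pre-cultured 48 h, were exposed in duplicate for 48 h in serum-free induction medium to 8 half-log concentrations (top 100 uM, 0.5% DMSO). CYP24A1 mRNA was quantified by TaqMan qRT-PCR, normalized to ACTB/GAPDH/POLR2A, fitted bidirectionally versus DMSO.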

[12] = read-out: Cytochrome P450 (CYP2B6), CYP2B6 (gene 1555); test: LTEA_HepaRG_CYP2B6: Life Technologies and Expression Analysis (LTEA) Assay for Cytochrome P450 (CYP2B6) using HepaRG (AID 2283481)
In short: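 Differentiated HepaRG cells, serum-free induction medium, exposed 48 h in duplicate to 8-point half-log concentrations from 100 uM in 0.5% DMSO. CYP2B6 mRNA by qRT-PCR, normalized to ACTB, GAPDH, POLR2A; bidirectional fit versus DMSO.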

[13] = read-out: Cytochrome P450 2C19 (Homo sapiens) (UniProt P33261); test: LTEA_HepaRG_CYP2C19: Life Technologies and Expression Analysis (LTEA) Assay for CYP2C19 using HepaRG (AID 2283482)
In short: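 Differentiated human HepaRG cells were exposed for 48 h in serum-free induction medium to 8 concentrations (top 100 uM, half-log steps, 0.5% DMSO). CYP2C19 mRNA was measured by qRT-PCR, normalized to ACTB/GAPDH/POLR2A, and fitted bidirectionally against DMSO.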

CYP2C9 (gene 1559) = test: LTEA_HepaRG_CYP2C9: Life Technologies and Expression Analysis (LTEA) Assay for CYP2C9 using HepaRG (AID 2283484)
In short: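 HepaRG, 48 h dosing, 8-pt half-log series, top 100 uM, 0.5% DMSO vehicle. Read-out: CYP2C9 transcript by TaqMan qRT-PCR, housekeeping-normalized (ACTB/GAPDH/POLR2A). Gain or loss fitted vs DMSO baseline.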

CYP2E1 (gene 1571) = test: LTEA_HepaRG_CYP2E1: Life Technologies and Expression Analysis (LTEA) Assay for CYP2E1 using HepaRG (AID 2283485)
In short: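 Assay uses 48 h exposure of HepaRG hepatic cells, eight concentrations to 100 uM. Expression of CYP2E1 is quantified by TaqMan qRT-PCR with ACTB, GAPDH and POLR2A normalization; curves fitted in both directions relative to vehicle.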

CYP4A11 (gene 1579) = test: LTEA_HepaRG_CYP4A11: Life Technologies and Expression Analysis (LTEA) Assay for CYP4A11 using HepaRG (AID 2283486)
In short: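 Differentiated HepaRG cells, serum-free induction medium, exposed 48 h in duplicate to 8-point half-log series from 100 uM in 0.5% DMSO. CYP4A11 mRNA measured by qRT-PCR, normalized to ACTB, GAPDH, POLR2A; bidirectional fit versus DMSO.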

[14] = read-out: Cytochrome P450 3A4 (Homo sapiens) (UniProt P08684); test: LTEA_HepaRG_CYP3A4: Life Technologies and Expression Analysis (LTEA) Assay for CYP3A4 using HepaRG (AID 2283487)
In short: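 Differentiated HepaRG cells, plated 48 h, then dosed 48 h in serum-free induction medium with 0.5% DMSO, 8 half-log concentrations up to 100 uM, duplicate. CYP3A4 mRNA by qRT-PCR, normalized to ACTB/GAPDH/POLR2A; bidirectional fit versus DMSO.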

CYP3A5 (gene 1577) = test: LTEA_HepaRG_CYP3A5: Life Technologies and Expression Analysis (LTEA) Assay for CYP3A5 using HepaRG (AID 2283493)
In short: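 Readout was CYP3A5 mRNA by qRT-PCR. HepaRG cultures were exposed for 48 h in serum-free induction medium to chemicals at up to 100 uM, and responses were fitted in both directions relative to DMSO vehicle.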

Measured: AC50

Chain of Caspase-3 (Homo sapiens) (P42574 whole entry, looked up): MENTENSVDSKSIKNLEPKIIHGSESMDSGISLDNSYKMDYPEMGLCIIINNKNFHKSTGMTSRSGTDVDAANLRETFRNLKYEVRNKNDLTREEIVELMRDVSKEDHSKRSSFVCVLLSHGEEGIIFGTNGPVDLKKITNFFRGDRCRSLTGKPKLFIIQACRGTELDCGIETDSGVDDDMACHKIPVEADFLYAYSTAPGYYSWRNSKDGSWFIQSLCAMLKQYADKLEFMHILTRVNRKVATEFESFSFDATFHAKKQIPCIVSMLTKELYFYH
Chain of Cytochrome P450 3A4 (Homo sapiens) (P08684 whole entry, looked up): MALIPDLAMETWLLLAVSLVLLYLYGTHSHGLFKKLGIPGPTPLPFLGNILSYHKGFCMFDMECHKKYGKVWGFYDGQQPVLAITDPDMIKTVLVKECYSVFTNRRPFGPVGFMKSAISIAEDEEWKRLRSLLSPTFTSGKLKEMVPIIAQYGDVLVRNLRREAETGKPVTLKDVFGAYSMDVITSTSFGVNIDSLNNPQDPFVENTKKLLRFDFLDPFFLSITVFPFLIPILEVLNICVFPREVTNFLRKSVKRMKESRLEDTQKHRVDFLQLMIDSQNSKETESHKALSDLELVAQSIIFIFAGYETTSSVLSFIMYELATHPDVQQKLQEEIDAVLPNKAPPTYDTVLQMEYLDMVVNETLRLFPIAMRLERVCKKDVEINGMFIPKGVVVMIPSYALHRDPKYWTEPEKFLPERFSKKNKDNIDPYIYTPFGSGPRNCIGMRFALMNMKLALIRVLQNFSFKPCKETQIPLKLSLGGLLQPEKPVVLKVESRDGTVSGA
Chain of Cytochrome P450 2C19 (Homo sapiens) (P33261 whole entry, looked up): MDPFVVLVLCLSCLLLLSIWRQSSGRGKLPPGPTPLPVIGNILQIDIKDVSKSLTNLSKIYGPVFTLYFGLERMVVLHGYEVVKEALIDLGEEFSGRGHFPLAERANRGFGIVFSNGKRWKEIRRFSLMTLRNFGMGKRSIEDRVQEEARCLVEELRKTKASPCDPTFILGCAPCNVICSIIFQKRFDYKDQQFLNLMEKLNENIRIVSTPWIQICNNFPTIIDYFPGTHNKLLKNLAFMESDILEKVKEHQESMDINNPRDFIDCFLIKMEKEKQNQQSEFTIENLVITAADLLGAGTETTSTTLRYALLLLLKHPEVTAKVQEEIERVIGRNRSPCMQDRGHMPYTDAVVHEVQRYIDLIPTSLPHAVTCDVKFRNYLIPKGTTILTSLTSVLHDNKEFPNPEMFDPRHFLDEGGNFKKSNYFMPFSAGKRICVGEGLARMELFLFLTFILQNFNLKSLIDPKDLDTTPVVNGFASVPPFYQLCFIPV

O=C(c1ccccc1)c1ccccc1
active: [10] 0.851 µM
not listed: [11] | [12] | [13] | CYP2C9 (gene 1559) | CYP2E1 (gene 1571) | CYP4A11 (gene 1579) | [14] | CYP3A5 (gene 1577)
inactive: all other assays above

CCCCc1oc2ccccc2c1C(=O)c1cc(I)c(OCCN(CC)CC)c(I)c1
inactive: [2] | BCL2L11 (gene 10018) | [5] | Caspase-3 (Homo sapiens) | [6] | [7]
active: [1] 65.2 µM | [3] 11.9 µM | [4] 61.6 µM | [8] 61 µM | [9] 58.2 µM | [10] 69.9 µM

Cc1[nH]nc2c1N=C(c1ccccc1Cl)c1cc([N+](=O)[O-])ccc1N2
active: [1] 3.85 µM | [3] 4.36 µM | BCL2L11 (gene 10018) 2.82 µM | [4] 9.84 µM | [11] 4.02 µM | [12] 8.93 µM | [13] 4.24 µM | CYP2C9 (gene 1559) 5.12 µM | CYP2E1 (gene 1571) 10.1 µM | CYP4A11 (gene 1579) 5.26 µM | [14] 77.6 µM | [9] 1.38 µM | CYP3A5 (gene 1577) 13.4 µM | [10] 8.85 µM
inactive: [2] | Caspase-3 (Homo sapiens) | [6] | [7] | [8]

CN(C)CCOC(c1ccccc1)c1ccccc1
active: [3] 73.9 µM
not listed: [11] | [12] | [13] | CYP2C9 (gene 1559) | CYP2E1 (gene 1571) | CYP4A11 (gene 1579) | [14] | CYP3A5 (gene 1577)
inactive: all other assays above

CCCCCCCCCCCCCCC
active: [12] 5.89 µM | [13] 17.3 µM | CYP2E1 (gene 1571) 1.94 µM | [14] 8.75 µM
inactive: all other assays above
